Records with an inconclusive call do not appear. A call without a number means that no potency is given here. Activity calls are given as the source filed them. Calls come from the whole dose curve; as a rule, active = well fitted inhibition curve with a large enough effect; inconclusive = small, poorly fitted or top-dose-only effect; inactive = flat fitted curve, though single readings scatter.
Assay: InCell qHTS Assay for Inhibitors of the mTORC1 Signaling Pathway in WT MEF Cells: Hit Validation
Source text: The mammalian target of rapamycin (mTOR) is an intracellular serine/threonine kinase Aberrant regulation of mTOR signaling plays a causative role in a number of human diseases, including cancer, benign tumors such as lymphangioleiomyomatosis (LAM) and Tuberous Sclerosis Complex (TSC), and metabolic diseases such as diabetes and obesity. This project aims to identify inhibitors of ribosomal protein S6 (rpS6) phosphorylation. The phosphorylation of rpS6 is a key event downstream of mTOR activation. The assay uses a phospho-specific antibody of phospho-rpS6 to detect inhibitors of mTOR activation. […]
For quantitative high throughput analysis of mTORC1 signaling, we developed a cell-based assay for immuno-fluorescence based detection of rpS6 phosphorylation on the Acumen Explorer that will be used a platform for the primary small molecule screen. […] The fluorescence emission from the Alexa-488 conjugated rpS6 phospho-235/236 antibody staining is selected using a […] band pass filter. Fluorescence emission from the PI stain is selected using a 575-640 nm band pass filter. The normalized phospho-S6 staining is calculated as the ratio of the integrated Alexa 488 intensity divided by the integrated PI intensity for the single concentration rapamycin control (7.5 nM) and DMSO columns. […]

## CCOc1ccc(NC(=O)c2cc3c(C)nn(-c4ccccc4)c3s2)cc1
  Potency: 17.9 µM (active)

## Cn1cc(C2=C(c3cn(C4CCN(Cc5ccccn5)CC4)c4ccccc34)C(=O)NC2=O)c2ccccc21
  Potency: inactive

From PubChem BioAssay AID651793 (National Center for Advancing Translational Sciences (NCATS), 2012)
